Results taken from ChEMBL document CHEMBL3988442, “University of Dundee, Small-Polar-MMV Screening Library” (2021).

molecular target: AMP-activated protein kinase, AMPK (Homo sapiens) (UniProt P54646+O43741+P54619+Q9UGJ0+Q9Y478+Q13131+Q9UGI9); assay: AMP-dependent Kinase enzyme assay. An in vitro enzyme assay that detects ADP turnover that is directly proportional to AMPK activity. This uses naive AMPK that is activated during the assay with MK-8722; assay type: functional; design: scale not given: direction of the effect not stated beside the values; conditions: 30 µM

Compound | Percent Effect [%]
CNC(=O)c1ccc(C2CN(c3cc(C)nc(N)n3)CCO2)nc1 (centres undefined) | -3.96
Cc1nc(N(C)C)ncc1C(=O)N(Cc1ccncc1)CC1CCCO1 (centres undefined) | -6.01
COc1ccc2cc(C(=O)NCCNc3ccc(C)nn3)[nH]c2c1 | 8.22
COc1ccc(CN2C[C@@H]3CC[C@H](C2)N(S(=O)(=O)C2CC2)C3)cc1 | 10.7
Cc1cc(=O)[nH]c(-n2nc(-c3ccccc3)cc2N)n1 | -11.4
O=C1NCCCN1Cc1nc(-c2ccc(N3CCCCC3)cc2)no1 | 3.5
COc1ccccc1CN1CCC(c2nccc(C)n2)C1 (centres undefined) | -3.97
COCCC1(C(=O)O)CCCN(c2cc(C)c3ccccc3n2)C1 (centres undefined) | 3.66
CCc1nn(C)c(Cl)c1CN1CCC2(C1)CN(C)C(=O)O2 (centres undefined) | 6.22
O=C(CC1COCCN1)N1CCC2(CCc3ccccc32)CC1 (centres undefined) | -0.69
CN1C(=O)c2ccc(C(=O)N(Cc3cnn(C)c3)C3CC3)cc2C1=O | 11.4
O=C(NCCS(=O)(=O)N1CCN(c2ncccn2)CC1)C1CCCC1 | -1.53
CN(Cc1nc2ccccc2n1C)C(=O)CCc1cscn1 | 3.49
CCOCC(C)(C)NC(=O)Nc1cc(F)ccc1OC | 1.04
N#Cc1c(N)nc2c(c1-c1c[nH]nc1C1CCCCC1)CC(N)CC2 (centres undefined) | 23.9
CCc1cccc(C)c1NC(=O)NCCCN(CC)S(C)(=O)=O | 22.2
O=C(NCC1CCOC1)c1cc(-c2ccccc2Cl)[nH]n1 (centres undefined) | 2.35
O=S(=O)(N1CCOCC1)N1CCCCC1CCn1cccn1 (centres undefined) | 29.5
O=C1NCCCC12CCN(Cc1ccc(-c3ccccc3)s1)C2 (centres undefined) | 6.83
CCCS(=O)(=O)NCc1ncc(C)c(OC)c1C | 6.9

Compound | Percent Effect [%]
O=C(NCc1ccc(Br)c(F)c1)Nc1cn[nH]c1 | -0.537
CN(Cc1ccsc1)C(=O)c1nc(N2CCCC2)ncc1Cl | -1.6
Cc1nc(CNC(=O)Nc2c(C)n[nH]c2C)cs1 | -7.09
CC(C(=O)Nc1nccs1)N(C)Cc1cccc(C#N)c1 (centres undefined) | 8.51
CC(C)c1cc(C2CCN(C(=O)Cn3cncn3)CC2)[nH]n1 | 29.2
NC(=O)N1CCCCCC1C1CCN(c2nccc(C(F)(F)F)n2)CC1 (centres undefined) | -5.81
CNc1cc2c(nn1)CCN(C(=O)c1ccc(-n3cccn3)nc1)C2 | -15.7
CC(Cn1ccnc1)NC(=O)NCCN1CCCCCC1=O (centres undefined) | 0.204
Cn1cc(S(=O)(=O)N(Cc2ccc(F)cc2F)C2CC2)cc1C(N)=O | 3.23
O=C(NCc1nnc2n1CCC2)c1cccc(Br)c1 | 3.99
COc1ccc(CN(Cc2ccsc2)CC2CCCO2)cn1 (centres undefined) | 5.75
CCCN(CC(=O)N(C)C)C(=O)c1ccc(-c2nc(C)cs2)cc1 | 4.25
CNC(=O)c1cccnc1NCc1ccc(Cn2ccnc2)cc1 | -1.78
CN1CCN(C2CCN(C(=O)CCC3CCCC3)CC2)CC1 | 7.72
O=C(CCn1cnnn1)N1CCCC(CO)(CCc2ccccc2)C1 (centres undefined) | 6.31
CC(c1ccc(F)cc1F)N1CCN(CCC(=O)O)CC1 (centres undefined) | 8.21
CCCC(=O)NC1CCCN(c2nc3ccccc3cc2CO)C1 (centres undefined) | 6.66
O=C(Cc1ccon1)NC1CCCN(c2ccccc2F)C1=O (centres undefined) | 1.71
Cc1cc(C(=O)NC(C)Cc2ccc(N(C)C)cc2)n(C)n1 (centres undefined) | 11.6
